TWEAK Fn14 block: inhibitors of TWEAK-Fn14 signaling, primary screen, luciferase reporter cells, uHTS; TWEAK-stimulated Fn14 reporter cells, luciferase luminescence, 8 h; actives 2% (n = 360,000); AID 1159606, 2016; inhibition, % at 10 µM; in the data active = inhibition above about 50%
LGR2 antag: inhibitors of bursicon-induced LGR2 CRE-luciferase signal, primary screen, cell-based, HEK293, CRE-luciferase reporter, bursicon stimulation; AID 720647, 2013; bursicon-stimulated, 4 h; inhibition, % at 9.99 µM; actives 0.35% (n = 380,000);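 active = drop in luminescence signal, shown as inhibition above about 50% in the replicate tests, limit read from the data, passing the limit was not always enough; inconclusive = probably only some replicates passing the limit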;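 note: agonist challenge used bursicon conditioned medium at about half maximal strength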
TROY signal inh: inhibitors of TROY-driven NF-kB signaling, primary screen, Q293 LMP1-TROYcd cells, NF-kB luciferase, uHTS; Q293 LMP1-TROYcd NF-kB luciferase reporter, 4 h; inhibition, % at 10 µM; actives 0.98% (n = 360,000); AID 1347056, 2019;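 active = compounds whose plate-normalised and pattern-corrected inhibition of the luciferase reporter signal at the single screening dose is 50% or more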
HSP90 inh: HSP90 inhibitors, primary screen, cell lysate, luminescence | Heat shock protein HSP 90 (rabbit reticulocyte lysate; luciferase refolding) | inhibition, % at 5.6 µM | actives 0.91% (n = 290,000) | Rabbit reticulocyte lysate, luciferase refolding luminescence, 3 h;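 active = inhibition above the screen-wide mean plus 3 SD, computed separately per campaign, cut at about 16% in these data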;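 note: inhibitors lower the luminescence because luciferase stays unfolded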
Large screens that a line does not name were inactive. Rows were chosen to be rich in hits. Some 2.2% of all compounds tested hit in one or more screens of this group.

O=C(C[C@H]1C[C@@H]2c3cc(NC(=O)CC4CC4)ccc3O[C@@H]2[C@H](CO)O1)NCc1ccc2c(c1)OCO2	none (no result: TWEAK Fn14 block, TROY signal inh, HSP90 inh)
CO[C@H]1CN(C)C(=O)c2ccc(NC(C)=O)cc2OC[C@H](C)N(C(=O)c2ccc(F)cc2)C[C@H]1C	none (no result: TWEAK Fn14 block, TROY signal inh, HSP90 inh)
O=C(Nc1ccc(Cl)c(Cl)c1)Nc1ccccc1C(=O)O	HSP90 inh 18
CC1(c2ccccc2)CC(C)(C)N2C(=O)C3(C(C#N)=C(N)Oc4cc(O)ccc43)c3cccc1c32 (stereo not drawn)	TWEAK Fn14 block 56.6
COc1cccc(C#Cc2ccc([C@@H]3[C@H]4CN(C(=O)Cc5cccnc5)CC(=O)N4[C@H]3CO)cc2)c1	none (no result: TWEAK Fn14 block, TROY signal inh, HSP90 inh)
CN(CC(=O)Nc1ccc(N2CCOCC2)cc1)Cc1c(O)ccc2ccccc12	TROY signal inh 50.1
CSCC[C@H](NC(=O)OC(C)(C)C)C(=O)N/N=C/c1cccc2nccnc12	TWEAK Fn14 block 93.3
Cc1ccc(/C=N/N2CCN(C3c4ccccc4-c4ccccc43)CC2)s1	TWEAK Fn14 block 62, TROY signal inh 54 (no result: LGR2 antag)
C[C@@H]1CN([C@H](C)CO)C(=O)c2cccc(N(C)C)c2O[C@@H]1CN(C)Cc1ccc(Oc2ccccc2)cc1	none (no result: TWEAK Fn14 block, TROY signal inh, HSP90 inh)
COc1ccc(-c2ccc([C@H]3[C@H](CO)N4C(=O)CN(C(=O)c5ccccn5)C[C@@H]34)cc2)cc1	none (no result: TWEAK Fn14 block, TROY signal inh, HSP90 inh)
CCOC(=O)C1=C(Cn2cnc3ccccc32)NC(=O)NC1c1cc(C)ccc1C (stereo not drawn)	TROY signal inh 52
CC(C)(C)CC(C)(C)NC1=CC(=O)OC12CCCCC2	none (no result: LGR2 antag)
S=C(NNc1ccnc2cc(Cl)ccc12)Nc1ccccc1Cl	TWEAK Fn14 block 64, TROY signal inh 66
O=C(NC(NCc1cccnc1)C(Cl)(Cl)Cl)c1cccc2ccccc12 (stereo not drawn)	TWEAK Fn14 block 65
CS(=O)(=O)N1CC(=O)N2[C@H](C1)[C@H](c1ccc(C#Cc3cccc(F)c3)cc1)[C@@H]2CO	none (no result: TWEAK Fn14 block, TROY signal inh, HSP90 inh)
COc1ccccc1CCn1cnc(-c2ccc(F)cc2)c1CC(C)C	none (no result: TWEAK Fn14 block, TROY signal inh, HSP90 inh)
CCCCN(C=O)c1c(CC)nc2c(OCCOc3ccc(F)cc3)cccn12	TWEAK Fn14 block 63 (no result: HSP90 inh)
COc1ccc(/C=C2\SC(=N)N(c3nccs3)C2=O)cc1OC	none
CCOC(=O)/C(C#N)=C1/C=C(C)NC(c2ccccc2O)=N1	TWEAK Fn14 block 57, TROY signal inh 54
COc1ccc(NC(=O)N[C@@H]2CC[C@H](CC(=O)NC3CCCCC3)O[C@@H]2CO)cc1	none (no result: TWEAK Fn14 block, TROY signal inh, HSP90 inh)
CCCCN(CC)CCCNC(=O)c1cn(CC)c2ccc(S(=O)(=O)N3CCc4ccccc4C3)cc2c1=O	LGR2 antag 85.3
CC(C)C(=O)Nc1nnc(S(=O)(=O)N(C)c2ccc(Cl)cc2)s1	TWEAK Fn14 block 72
CO[C@@H]1CN(C)C(=O)c2ccc(NC(=O)Nc3cc(F)ccc3F)cc2OC[C@@H](C)N(C(=O)c2cnccn2)C[C@@H]1C	none (no result: TWEAK Fn14 block, TROY signal inh, HSP90 inh)
C[C@H](CO)N1C[C@H](C)[C@H](CN(C)C(=O)Nc2ccccc2)OCCCC[C@H](C)Oc2ccc(NC(=O)C3CCCCC3)cc2C1=O	LGR2 antag 69 (no result: TWEAK Fn14 block, TROY signal inh, HSP90 inh)
N#Cc1cccc(NC(=O)COC(=O)c2cc(S(=O)(=O)Nc3ccccc3Cl)ccc2O)c1	none (no result: HSP90 inh)
COc1ccc(S(=O)(=O)N[C@@H]2C=C[C@H](CC(=O)O)O[C@H]2CO)cc1	none (no result: TWEAK Fn14 block, TROY signal inh, HSP90 inh)
C[C@H](CO)N1C[C@H](C)[C@@H](CN(C)C(=O)c2cnccn2)Oc2cc(C#CC3CC3)ccc2S1(=O)=O	none (no result: TWEAK Fn14 block, TROY signal inh, HSP90 inh)
Cn1c(=O)n(C)c2cc([N+](=O)[O-])c(N3CCN(S(=O)(=O)c4ccc(C(C)(C)C)cc4)CC3)cc21	TWEAK Fn14 block 54 (no result: LGR2 antag)
CCC1CSC(Nc2ccc(C(=O)/C=C/c3ccc(OC)c(OC)c3)cc2)=N1 (stereo not drawn)	TWEAK Fn14 block 74
CCN(CC)c1ccc(C(=C2C=CC(=[N+](CC)CC)C=C2)c2ccc(N(CC)CC)cc2)cc1	TWEAK Fn14 block 103, TROY signal inh 91 (no result: LGR2 antag, HSP90 inh)
COc1cc(/C=N/NC(=O)c2cc(-c3ccc4c(c3)OCO4)n[nH]2)ccc1O	TWEAK Fn14 block 51.1
